Most compounds without a hit are left out; they make up all but 3.1% or so of the library.
TRb-SRC2 inh = inhibitors of human thyroid hormone receptor beta-SRC2 interaction. Potency, µM (top dose mostly 106 µM), hits mostly inhibitors. hit rate 0.065% among 280,000. TRbeta-SRC2 peptide binding, fluorescence polarization; receptor liganded with 1 µM T3; further: nearly all actives have a fitted effect of over 50% in size
Target sequence (P10828 whole entry, looked up): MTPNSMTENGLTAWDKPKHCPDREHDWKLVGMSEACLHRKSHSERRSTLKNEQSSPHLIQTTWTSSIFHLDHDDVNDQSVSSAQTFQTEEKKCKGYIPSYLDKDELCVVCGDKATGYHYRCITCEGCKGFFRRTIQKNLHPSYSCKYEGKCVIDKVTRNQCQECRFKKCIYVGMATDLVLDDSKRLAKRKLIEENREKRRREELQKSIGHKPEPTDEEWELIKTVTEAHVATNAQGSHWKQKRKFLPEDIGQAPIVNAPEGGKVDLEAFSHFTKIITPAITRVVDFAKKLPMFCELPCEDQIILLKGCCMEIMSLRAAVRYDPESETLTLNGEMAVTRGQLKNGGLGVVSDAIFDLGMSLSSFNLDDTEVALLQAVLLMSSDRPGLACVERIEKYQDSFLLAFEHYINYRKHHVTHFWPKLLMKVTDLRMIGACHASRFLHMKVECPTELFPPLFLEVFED
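Human TRb LBD (0.6 uM) plus Texas Red-labeled SRC2 peptide (20 nM), 1uM T3, 5% DMSO, 5 hr at ambient temperature. Decreased polarization (555/632 nm) flags inhibition; data normalized to free and bound peptide controls.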
Tau fluor counter = counter-screen for tau fibril formation inhibitors; tau K18 P301L Alexa594 fluorescence, heparin fibrillization; Potency, µM (highest dose often 57.7 µM); hit rate 0.93% among 280,000; AID 1463; further: nearly all actives have a fitted effect of over 55% in size
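Human K18 P301L tau (15 uM unlabeled plus 0.24 uM Alexa 594-labeled, final) in 100 mM sodium acetate pH 7 was mixed with compound and 20 uM heparin and incubated 6 hr at 37 C.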
TexasRed fluor = alters Texas Red total fluorescence, flagging assay interference; AID 1479; TRb/SRC2 Texas Red total fluorescence interference; hit rate 0.29% among 280,000; Potency, µM (top dose mostly 106 µM); active means well fitted curve in either direction with a large enough effect; inconclusive means small, poorly fitted or top-dose-only effect
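Flags fluorescent or light-absorbing compounds by total fluorescence, S + 2P, at 555 nm excitation and 632 nm emission. Mixture: 20 nM Texas Red SRC2 peptide, 0.6 uM human TRb LBD, 1 uM T3, 5% DMSO; compound exposure 5 h at ambient temperature.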
Tau fibril ThT = inhibitors of human tau fibril formation, thioflavin T binding; recombinant tau K18 P301L, heparin-induced fibrillization, ThT fluorescence; Potency, µM (top dose mostly 57.4 µM), usual class: inhibitors; hit rate 2.1% among 270,000; further: nearly all actives have a fitted effect of over 55% in size
Target sequence (P10636 561-689 P618L limits assumed): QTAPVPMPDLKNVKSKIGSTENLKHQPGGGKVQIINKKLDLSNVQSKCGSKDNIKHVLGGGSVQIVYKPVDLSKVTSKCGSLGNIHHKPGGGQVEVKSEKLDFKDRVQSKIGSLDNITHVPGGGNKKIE
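Fibril formation assay: tau K18 P301L at 15 uM with trace Alexa 594 label, heparin inducer 20 uM, pH 7 sodium acetate buffer, 37 C for 6 hr; endpoint ThT signal.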
Tau fibril FP = blocks human tau fibril formation measured by polarization; K18 P301L tau heparin fibrillization, Alexa594 FP, 6 h; Potency, µM (titrated, usually from 57.7 µM), usual class: inhibitors; hit rate 0.39% among 280,000; AID 1468; further: nearly all actives have a fitted effect of over 55% in size
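Quantitative HTS format: compounds meet 15 uM recombinant K18 P301L tau and Alexa 594-tau tracer in 100 mM sodium acetate pH 7; 20 uM heparin triggers fibrillization at 37 C over 6 hr; FP gives the signal.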
Numbers stand for hits; i = inactive; ? = inconclusive; nt = no result given; [ ] = another dose, or the depositor's remark. Unless noted, the call rests on the fitted dose curve; in most records, active means well fitted curve in the direction sought with a large enough effect; inconclusive means small, poorly fitted or top-dose-only effect, or another doubt; inactive means no such curve, though single readings can be large; an effect the other way counts as inactive or inconclusive.

SMILES	TRb-SRC2 inh	Tau fluor counter	TexasRed fluor	Tau fibril ThT	Tau fibril FP
C=CCc1cccc(CNc2nc3ccccc3n2CC)c1O	i	18µM[quencher]	i	i	i
CCCc1ccc(OCC(=O)Nc2sc3c(c2C(=O)OCC)CCC(C(C)(C)C)C3)cc1 (stereo unspecified)	?	i	10µM[quencher]	i	i
C[n+]1cc2c3c(ccc2c2ccc4cc5c(cc4c21)OCO5)OCO3	i	18µM[quencher]	i	28µM	?
NC1=NC(=O)/C(=C\c2ccco2)S1	i	?	i	17.8µM	?
CS(=O)(=O)CCC(C(=O)Nc1cccc(C(F)(F)F)c1)N1Cc2ccccc2C1=O (stereo unspecified)	i	i	25µM[quencher]	i	i
COc1ccccc1Cn1cc(C(=O)c2ccc(C)cc2)c(=O)c2cc3c(cc21)OCCO3	i	i	i	i	i
Cc1nc(N2CCOCC2)c2nc(-c3ccccc3)n(CCCN3CCOCC3)c2n1	i	i	i	i	i
COc1ccc(C(=O)NCCNc2ccccc2[N+](=O)[O-])cc1	i	i	i	8.91µM	i
O=C(NCc1ccccc1)C1(C(F)(F)F)C/C(=C\Cc2ccccc2)CCCO1 (stereo unspecified)	i	nt	i	nt	nt
COc1cc(C(=O)O/N=C2/C=C(C)C(=O)C=C2C)cc(OC)c1OC	i	i	i	?	i
COc1ccc(Nc2cc(C(=O)NCCCN(C)Cc3ccccc3)c3ccccc3n2)cc1OC	i	28µM[quencher]	i	?	?
COC(=O)c1ccc(N2C(=O)Cc3cc(OC)c(OC)cc3C2c2ccc(F)cc2)cc1 (stereo unspecified)	i	i	i	i	i
CC(=O)c1cccc(Nc2nc(-c3ccccc3)cs2)c1	i	7.9µM[quencher]	i	?	?
CC(=O)c1cccc(Nc2nc(-c3ccccc3Cl)nc3ccccc23)c1	i	?	i	i	?
CCOC(=O)C1=C(C)N=c2s/c(=C3/C(=O)Nc4ccccc43)c(=O)n2C1c1ccc(C)cc1 (stereo unspecified)	i	i	i	i	i
O=C1C(Cl)=C(Nc2ccc3cn[nH]c3c2)C(=O)c2ccccc21	i	1.4µM[quencher]	i	1.8µM	7.9µM
O=C(N/N=C/c1c[nH]c2ccccc12)c1ccc2c(c1)OCCO2	i	?	i	?	i
COc1ccc(-c2cc(OC(=O)c3ccc(F)cc3)c3c(C)oc(C)c3c(=O)c2)cc1OC	i	i	i	i	i
CCOC(=O)C1(C)/C(=N/Nc2ccccc2OC)C(=O)C(=O)N1c1ccccc1 (stereo unspecified)	i	i	i	16µM	i
COc1ccc(-c2cnnc(N/N=C/c3ccc(C)o3)n2)cc1	i	i	i	2.82µM	i
CCc1ccc(-n2c(SCC(=O)NC(C)CC)nc3n[nH]c(C)c3c2=N)cc1 (stereo unspecified)	i	i	i	i	i
COc1ccccc1C(=O)NNC(=S)NC(=O)c1sc2ccccc2c1Cl	i	i	i	7.08µM	i
O=C(O)c1ccc(C(=O)C(=O)c2ccccc2)cc1	i	i	i	i	i
Cc1ccccc1CNC(=O)CN1CCSc2ccccc21	i	i	i	i	i
Cc1ccc2c(=O)cc(C(=O)Nc3cccc(Cl)c3C)oc2c1C	i	i	i	i	i
SMILES	TRb-SRC2 inh	Tau fluor counter	TexasRed fluor	Tau fibril ThT	Tau fibril FP
O=C(NCC(c1cccnc1)N1CCc2ccccc21)c1cccc(Br)c1 (stereo unspecified)	i	i	?	i	i
NC(=O)c1cc(N)ccc1N1CCCC1	40µM	i	45µM[fluorescent]	?	?
CC(C)(C)OC(=O)N1CCC(c2c(C(=O)N3CCN(c4ccccc4F)CC3)cnn2C(C)(C)C)CC1	i	i	?	i	i
CC1(C)C=Cc2c(c3c(c4c(=O)c(-c5ccc(O)cc5)coc24)OC(C)(C)CC3)O1	i	?	i	?	?
Cc1cccc(Cn2c(C(=O)OC(C)C)cc3c2ccn3C)c1	?	?	i	35µM	?
CNC(=S)N(CCc1c(C)[nH]c2ccc(C)cc12)Cc1cccs1	i	20µM[quencher]	i	?	i
CC1=NN(c2ccccc2)C(=O)/C1=C\c1cc(C)n(C)c1C	i	i	i	3.5µM	?
CCn1c2ccccc2c2nnc(N3CCN(c4cccc(Cl)c4)CC3)nc21	i	18µM[quencher]	i	?	i
COC(=O)C1=C(C)N=C2SCCC(=O)N2C1c1cc(Br)ccc1OC (stereo unspecified)	i	?	i	5µM	i
CC(=O)NNc1nc(-c2ccc(C)cc2)cs1	i	i	i	?	i
O=C1N=C(N2CCOCC2)SC1=C1CCCCC1	i	i	i	i	i
Nc1ccc(Nc2ccccc2N)cc1	i	14µM[quencher]	i	16µM	?
Cc1ccc(C)c(CSc2nc3ccncc3n2CC(=O)Nc2ccc(C)c(C)c2)c1	i	?	i	i	i
CC(=O)Oc1c(C)cc(O)c2ccccc12	i	?	i	25.1µM	?
CCCN1C(=O)/C(=C/c2nc3ccccc3c(=O)[nH]2)c2ccccc21	i	i	i	?	i
NC(=S)n1[nH]c(-c2ccc([N+](=O)[O-])cc2)c(N=Nc2ccccc2[N+](=O)[O-])c1=O	i	i	i	?	i
COC(=O)C1=C(C(=O)OC)C(c2cc(Cl)ccc2O)c2sc(=O)[nH]c2S1 (stereo unspecified)	i	?	i	25µM	i
O=C(/C=C/c1ccccc1)N1CCN(Cc2cc(=O)n3nc(-c4ccccc4Cl)sc3n2)CC1	i	i	i	?	i
OC(CNc1ccccc1)COc1ccc(OCC(O)CNc2ccccc2)cc1 (stereo unspecified)	i	10µM[quencher]	i	2.82µM	i
Nc1ccc(N=Nc2ccccc2)c2ccccc12	i	13µM[quencher]	i	7.1µM	?
O=C(NC(=S)NCc1ccc(-c2nc3ccccc3s2)cc1)c1ccco1	i	?	i	i	?
O=C(CCn1ccc2cc(S(=O)(=O)N3CCCC3)ccc21)NCc1ccccc1Cl	i	i	i	i	i
Cc1c(N=Nc2c(-c3ccc([N+](=O)[O-])cc3)[nH]n(C(N)=S)c2=O)cccc1[N+](=O)[O-]	i	?	i	8.9µM	?
O=C1CCCc2cc(S(=O)(=O)NCC3CCC(C(=O)NCc4ccccc4Cl)CC3)ccc2N1 (stereo unspecified)	i	i	i	i	i
Oc1cccc(/C=N/Nc2cccc3cccnc23)c1	i	16µM[quencher]	i	14µM	?
CC(=O)c1cccc(Nc2nc(-c3cccc(C)c3)nc3ccccc23)c1	i	2.8µM[quencher]	i	i	7.1µM

Screening data (PubChem BioAssay)
